In the library only some 1.8% were active in any assay of this set; here they are far more common.
Six1-Eya2 inh: inhibitors of human Six1/Eya2 interaction | AlphaScreen GST-Six1/His-Eya2 binding, biochemical; stronger effect = lower value | 360,000 compounds, 0.56% hits | Q15475+O00167 | activity change, % (concentration not given with the values) | AID 651725
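GST-Six1 + His-Eya2 (5X stock: 250/500 nM); Tris pH 8.0, 300 mM NaCl, 0.05% BSA, 0.02% Tween 20; GSH donor/Ni acceptor beads; 1 h 37 °C dark; AlphaScreen readout.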
pAkt inh: Akt phosphorylation inhibition; Neuro2A IGF-stimulated pAkt S473 HTRF, 20 min; stronger effect = lower value; activity change, % for hits at 50 µM; 360,000 compounds, 0.32% hits; in the data active = activity change below about -80%; inconclusive = mostly about -51% to -80%
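Neuro2A cells in DMEM with 0.5% FBS, overnight at 37 deg C, given compound at single 50 µM final, then IGF (6 nM final) for 20 min at 37 deg C. Lysed; phospho-Akt Ser473 by HTRF after 24 h, 665/615 ratio.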
CtBP-E1A inh: blocks the CtBP interaction with E1A; AlphaScreen GST-E1A/His-CtBP binding, 1536-well; stronger effect = lower value; activity change, % (no concentration beside the values); 340,000 compounds, 0.49% hits; AID 651724
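AlphaScreen with 125 nM GST-E1A and 125 nM His-CtBP (5X stocks) in Tris pH 8.0, 300 mM NaCl, BSA, Tween 20, TCEP. Compounds preincubated 2 h at 37 deg C, then glutathione donor/nickel acceptor beads added for 1 h at 37 deg C in dark.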
PI4K2A inh: inhibitors of human PI4K2A; 420,000 compounds, 0.13% hits; purified PI4K2A, ADP-Glo luminescence, 1 h; stronger effect = lower value; AID 1346378; activity change, negative = inhibition, % at 76.9 µM; Q9BTU6; in the data active = activity change below about -50%; inconclusive = mostly about -30% to -49%;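 note: -100% = wells without enzyme as full effect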
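PI4K2A activity was measured by ADP-Glo luminescence: enzyme (4 ug/mL stock) and phosphatidylinositol (1.2 mM stock) in Tris pH 7.5/MgCl2/EGTA/Triton X-100 buffer were reacted with ATP (300 microM stock) for one hour at ambient temperature.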
PI5P4K alpha inh: inhibitors of human PI5P4K alpha. P48426. PI5P4Kalpha enzyme, ADP-Glo luminescence, 60 min; stronger effect = lower value. max response, %. 330,000 compounds, 1.2% hits; active = max response of -50% or lower; inconclusive = between -30% and -50%; inactive = -30% or higher; note: value at the top dose of about 77 µM
Target sequence (P48426 whole entry, looked up): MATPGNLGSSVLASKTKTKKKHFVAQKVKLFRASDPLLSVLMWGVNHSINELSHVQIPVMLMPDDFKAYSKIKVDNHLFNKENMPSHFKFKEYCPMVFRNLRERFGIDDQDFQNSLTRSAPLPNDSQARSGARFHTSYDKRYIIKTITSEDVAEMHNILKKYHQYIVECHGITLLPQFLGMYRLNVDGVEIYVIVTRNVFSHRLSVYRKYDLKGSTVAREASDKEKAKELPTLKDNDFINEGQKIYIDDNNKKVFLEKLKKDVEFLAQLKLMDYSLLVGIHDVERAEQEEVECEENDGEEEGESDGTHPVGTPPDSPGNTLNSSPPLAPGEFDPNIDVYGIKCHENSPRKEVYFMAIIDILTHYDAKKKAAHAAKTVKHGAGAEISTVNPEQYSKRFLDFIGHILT
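Reactions run in 0.038 M HEPES pH 7.4, 0.28 mM EGTA, 0.1% CHAPS and 5% DMSO, with PI5P4Kalpha, substrate, compound and 5 microM ATP final, one hour at room temperature. Readout is ADP-Glo luminescence.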
ADP-Glo interf: interferes with ADP-Glo detection without enzyme present | ADP-Glo detection counter-screen, luciferase luminescence, no enzyme | 1,100 tested, under 10 active | shares compounds with PI5P4K alpha inh | Potency, µM (doses to about 76.9 µM), for the others: at the highest dose activity change, negative = inhibition, actives largely listed as inhibitors; active = well fitted curve in the direction sought with a large enough effect; inconclusive = small, poorly fitted or top-dose-only effect, or another doubt; inactive = no such curve, though single readings can be large or run the other way
* hit, by the source's call; i = inactive; ? = inconclusive; · = no result shown. Cut-off read from the data, not from the text of the source, unless noted: active = activity change below about -65%; inconclusive = mostly about -30% to -63%; inactive = weaker than that. Unless noted, % is set by controls: 0 for no effect and ±100 for the full control effect.

SMILES	Six1-Eya2 inh	pAkt inh	CtBP-E1A inh	PI4K2A inh	PI5P4K alpha inh	ADP-Glo interf
CCCNC(=O)c1ccc2c(=O)c(O)c(-c3ccc(C)cc3)[nH]c2c1	-1	i	0	-1	5	·
Cc1noc(C)c1NC(=O)N(C)C[C@H]1Oc2ccc(NS(=O)(=O)c3ccccc3)cc2C(=O)N([C@H](C)CO)C[C@@H]1C	1	i	6	-2	-5	·
CC1=C(C(=O)Nc2ccccc2C)C(c2ccc(C)o2)NC(=S)N1 (stereo unspecified)	3	i	10	-2	3	·
Cc1ccc(N(C(=O)CNC(=O)c2ccco2)C(C(=O)NC2CCCC2)c2cccnc2)c(C)c1 (stereo unspecified)	-1	i	-1	5	-58*	-1%
COc1cccc(S(=O)(=O)NCC(=O)N2CCCC2)c1	4	i	6	-3	-4	·
CC(C)(C)c1ccc(NC(=O)C2=CC=CN3CCS(=O)(=O)N=C23)cc1	-1	i	6	-5	4	3%
CCn1cnc2sc(-c3ccccc3)cc2c1=O	-2	i	6	-21	0	·
O=C(Oc1cc2oc(=O)cc(-c3ccccc3)c2cc1Cl)C1CCCCC1	7	i	11	8	-88*	-8%
CCCC(c1nnnn1CCOC)N(Cc1cc2cc(C)c(C)cc2[nH]c1=O)CC1CCCO1 (stereo unspecified)	4	i	4	-1	·	·
Cc1[nH]nc2c1C(c1cccnc1)N(c1ccc(Br)cc1)C2=O (stereo unspecified)	-2	i	-5	-1	-2	·
Cc1nc(N)sc1-c1csc(Nc2cccc(C(=O)O)c2)n1	-19	i	·	-3	-52*	-8%
CC(Oc1ccccc1)C(=O)Nc1nc(-c2ccncc2)cs1 (stereo unspecified)	11	i	-6	-3	-8	·
CN(c1ccc(-c2csc(NC(=O)CCCc3nc4ccccc4c(=O)[nH]3)n2)cc1)S(C)(=O)=O	-6	i	-4	1	-56*	-9%
CCOc1ccc(C(=O)Nn2cnnc2)cc1OCC	-8	i	0	0	0	·
Cc1nc(SCC(=O)Nc2ccccc2Cl)oc1C	0	i	1	-5	-2	·
COc1cc(/C=N/Nc2nc3ccccc3[nH]2)cc(Br)c1OCC(=O)N(C)C	?	i	-23	4	-14	·
Cc1nnc(SCC(=O)NC(=O)NCc2ccco2)n1Cc1ccccc1	-1	i	0	-23	-52*	-2%
O=C1/C(=C\c2cc([N+](=O)[O-])ccc2O)SC(=S)N1Cc1ccc(Cl)cc1	-18	i	·	19	?	·
CCOC(=O)c1c(C)[nH]c(=S)c(C#N)c1-c1ccc(OC)cc1	-2	i	7	0	·	·
CSc1cccc(NC(=O)c2cnn3ccccc23)c1	-6	i	-15	1	-63*	-1%
Cc1cccc(N=c2oc3cc(O)ccc3cc2C(N)=O)c1	-23	i	-19	-12	-55*	5%
CC(C)C(=O)Nc1nnc(NC(=S)Nc2ccccc2)s1	0	i	-4	-2	-56*	-9%
O=C(COC(=O)c1cccc(S(=O)(=O)N2CCN(c3ccccc3)CC2)c1)NCc1ccco1	-15	i	1	-13	-54*	-3%
COc1ccc(-c2[nH][nH]c(=O)c2NC(=O)c2ccccn2)cc1	4	i	0	-20	-2	·
CCCCn1c(N)c(N(CCOC)C(=O)c2cc(-c3ccco3)nc3ccccc23)c(=O)[nH]c1=O	-5	i	-1	-13	-71*	-2%
Clc1ccc(SCCn2cncn2)cc1	-2	i	0	-1	1	·
COc1ccc(CNC(=O)CCCn2nc(C)c([N+](=O)[O-])c2C)cc1OC	1	i	6	1	?	-4%
